# Source: PubChem BioAssay AID2018 (Sanford-Burnham Center for Chemical Genomics, 2009)
# The campaign covered roughly 1,200 compounds. About 600 (50%) were called active. No stated cut-off is given here; in the data, active means inhibition above about 42%; inactive means the rest. So high a share suggests a set chosen from earlier hits. Some of the results follow. Results with a measured potency or affinity are listed apart.
# Target: SUMO-conjugating enzyme UBC9 (Homo sapiens) (UniProt P63279)
# Sequence (P63279 whole entry, looked up): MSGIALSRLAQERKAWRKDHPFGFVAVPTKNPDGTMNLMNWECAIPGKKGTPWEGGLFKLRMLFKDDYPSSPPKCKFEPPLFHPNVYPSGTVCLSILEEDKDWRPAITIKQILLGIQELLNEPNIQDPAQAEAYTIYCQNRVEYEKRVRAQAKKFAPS
# Assay: blockers of UBC9-mediated SUMO conjugation – biochemical, AlphaScreen, SUMOylation inhibitor project, confirmation (AID 2018)
# Details: AlphaScreen in vitro SUMOylation assay; at 35 µM; active compounds read high
row,SMILES,inhibition
1,C[C@@H]1CN=C2N(CCNC(=O)CCC3CCCCC3)[C@H](Cc3ccc(O)cc3)CN21,6% (inactive)
2,COCCn1c(N)c(C(=O)NCc2cccs2)c2nc3ccccc3nc21,-23.2% (inactive)
3,O=C(NN1C(=O)CSC1=S)C(=O)NN1C(=O)CSC1=S,102% (active)
4,O=C1CCN(c2ncccc2[N+](=O)[O-])CC1,-9.6% (inactive)
5,Cc1ccc(/C=c2\sc3nc(-c4ccco4)nn3c2=O)o1,83.3% (active)
6,CCOC(=O)N1CCN(C2=C(NS(=O)(=O)c3ccc(C)cc3)C(=O)c3ccccc3C2=O)CC1,85.2% (active)
7,NNC(=O)c1oc2nc(-c3ccco3)cc(-c3ccco3)c2c1N,56.6% (active)
8,COc1ccc2c(c1)CC/C(=C\Nc1ccc3c(c1)OCO3)C2=O,97.5% (active)
9,O=C(O)c1cccc([N+](=O)[O-])c1C(=O)Nc1cccc2ccccc12,-1.9% (inactive)
10,CC(C)=CCC1=C(OCC(=O)O)C(=O)c2ccccc2C1=O,99.7% (active)
11,N#CC(c1nc2ccccc2nc1N1CCCC1)S(=O)(=O)c1cccs1 (stereo not drawn),37.3% (inactive)
12,COc1ccc(-c2csc(CCN3N=C(C)CC3=O)n2)cc1,53.9% (active)
13,COc1ccc(/C=C2/C(=O)N(c3ccccc3)N=C2C)cc1OC,38.1% (inactive)
14,COC1=C(Nc2ccc(O)cc2)C(=O)c2ccccc2C1=O,74.4% (active)
15,Cc1ccc(-n2nc3ccc(N)cc3n2)c(C)c1,39.7% (inactive)
16,Cc1ccc(-c2nn(-c3ccccc3)cc2/C=C2\SC(=S)N(CCCCCC(=O)O)C2=O)o1,74.8% (active)
17,Oc1ccccc1N=Cc1c(O)ccc2ccccc12,56.9% (active)
18,COC(=O)c1ccccc1NC1=C/C(=N\S(=O)(=O)c2cccs2)c2ccccc2C1=O,102% (active)
19,Fc1ccc(NC(=S)Nc2ccc3nccnc3c2)cc1,25% (inactive)
20,COc1ccc(-n2c(NC(=O)c3ccco3)c(C#N)c3nc4ccccc4nc32)cc1,101% (active)
21,CC1CCN(CCCn2c(=S)[nH]c3ccc(N4CCOCC4)cc3c2=O)CC1,-13.8% (inactive)
22,O=C(O)c1cc(Cl)c(Cl)cc1C(=O)Nc1cccc2ncccc12,9.9% (inactive)
23,Cc1nnc(Sc2cc(NCCCO)c([N+](=O)[O-])c3nonc23)s1,21.7% (inactive)
24,Cc1[nH]n(-c2ccccc2)c(=O)c1C(c1cccc([N+](=O)[O-])c1)c1c(C)[nH]n(-c2ccccc2)c1=O,79.1% (active)
25,CC1CCCN(C2=C(NS(=O)(=O)c3ccc(Br)cc3)C(=O)c3ccccc3C2=O)C1 (stereo not drawn),55.3% (active)

row,SMILES,inhibition
1,C=CCN1C(=O)N(/C=C/C)c2cccc3cccc1c23,-14.9% (inactive)
2,O=C(NCc1ccco1)Nc1ccc2snnc2c1,11% (inactive)
3,O=c1[nH]nc(CNc2ccc(O)cc2)c2ccccc12,9.6% (inactive)
4,COc1ccc(NCc2ccc([N+](=O)[O-])s2)c(OC)c1,87% (active)
5,COc1ccc(S(=O)(=O)/N=C2/NC(=O)/C(=C\c3ccco3)S2)cc1,40.6% (inactive)
6,COc1ccc(-n2c(N)c(C(=O)NCC3CCCO3)c3nc4ccccc4nc32)c(OC)c1 (stereo not drawn),-13.9% (inactive)
7,C/C(=C\C(=S)Nc1ccccc1)Nc1cccc2ccccc12,29.8% (inactive)
8,Cc1cc(/C=N/n2c(COc3ccccc3C)nc3ccccc3c2=O)c(O)c([N+](=O)[O-])c1,102% (active)
9,Cc1ccc(/C=C(\C#N)C(=O)Nc2cccc3ncccc23)o1,23.5% (inactive)
10,CC(C)CC(=O)Nc1ccc(C(=O)Cn2nc(C(=O)O)c3ccccc3c2=O)cc1,36% (inactive)
11,CCN(CC)S(=O)(=O)c1cc(C)ccc1SC,-1% (inactive)
12,CC(C)(C)C(=O)NC(Nc1cccc2cccnc12)C(Cl)(Cl)Cl (stereo not drawn),7.9% (inactive)
13,Fc1ccc(NC(=S)Nc2cccc3cnccc23)cc1,9.9% (inactive)
14,Cc1cc(=O)[nH]c(-n2[nH]c(C)cc2=O)n1,78.7% (active)
15,Cc1ccc(-n2c(SCC(=O)N/N=C/c3ccccc3C(=O)O)nnc2-c2ccc(Cl)cc2)cc1,3.5% (inactive)
16,Cn1c2ccc(Cl)cc2c2nc3ccccc3nc21,4.7% (inactive)
17,C[n+]1cccc2c(Br)ccc([O-])c21,102% (active)
18,COc1ccccc1/C=C/C=N/NC(=O)c1cc(-c2ccco2)[nH]n1,60.4% (active)
19,COc1ccc(C2=NN(C(=O)c3cccs3)C(c3ccccc3O)C2)cc1 (stereo not drawn),27.7% (inactive)
20,Cc1cccc(NC(=S)Nc2cccc3ccccc23)c1,19% (inactive)
21,Cc1nc2ccc(-c3nc4cc(N)ccc4o3)cc2[nH]1,-11.6% (inactive)
22,COCCN=c1scc(-c2ccco2)n1/N=C/c1ccc(O)c(O)c1O,82.6% (active)
23,Cc1nn(-c2ccccc2)c2c1C(c1ccc(F)cc1)C(C#N)=C(N)O2 (stereo not drawn),0% (inactive)
24,NC(=O)c1ccc(N=C2C(=O)Nc3ccc([N+](=O)[O-])cc32)cc1,102% (active)
25,Cc1cc(C)cc(Oc2coc3c(CN(C)C)c(O)ccc3c2=O)c1,10.6% (inactive)

row,SMILES,inhibition
1,CC(=O)Nc1ccc2nc3ccccc3nc2c1,15.1% (inactive)
2,Cc1cc(=O)[nH]c(SCC(=O)c2ccc(O)c(O)c2)n1,55.2% (active)
3,Cc1ccc(C)c(-c2nc3ccc(N)cc3[nH]2)c1,8.5% (inactive)
4,O=C1C=C(O)CC(c2ccco2)C1 (stereo not drawn),47.7% (active)
5,CNS(=O)(=O)c1ccc2nc(NC(=O)/C=C/c3ccco3)sc2c1,16.2% (inactive)
6,C=CCOC(=O)C(C#N)c1nc2ccccc2nc1N1CCN(Cc2ccccc2)CC1 (stereo not drawn),22.9% (inactive)
7,COc1ccc(C(c2c(C)[nH]n(-c3ccccc3)c2=O)c2c(C)[nH]n(-c3ccccc3)c2=O)cc1OC,101% (active)
8,Cc1ccc(NC(=S)Nc2ccc3cn[nH]c3c2)cc1,30.2% (inactive)
9,COC(=O)Cn1c2ccc(C)cc2c2nc(C)sc21,30.1% (inactive)
10,COc1ccc(NC(=S)Nc2ccc3nsnc3c2)cc1,101% (active)
11,O=C(NNc1cc(N2CCOCC2)nc(N2CCOCC2)n1)c1ccc(Cl)c(Cl)c1,66.9% (active)
12,O=C(O)CCCN1C(=O)/C(=C/C=C/c2ccco2)SC1=S,100% (active)
13,CCOc1ccc(N2CC(C(=O)NCc3ccc(F)cc3)CC2=O)cc1 (stereo not drawn),6.3% (inactive)
14,Nc1ccc(N(CCO)CCO)cc1,38.6% (inactive)
15,Cc1ccc(-c2[nH]c(-c3ccc(C(=O)O)cc3)nc2-c2ccccc2)cc1,49.3% (active)
16,O=C(CNc1cccc2ccccc12)N/N=C/c1ccccn1,-1.7% (inactive)
17,Cc1sc2nc3ccc(NCc4ccco4)nn3c(=O)c2c1C,0.9% (inactive)
18,CN(C(=O)CSc1nnc(NCc2ccccc2)s1)C1CCS(=O)(=O)C1 (stereo not drawn),12.1% (inactive)
19,Cc1n[nH]c(=S)n(NC(=O)/C=C/C(=O)Nn2c(=S)[nH]nc(C)c2=O)c1=O,101% (active)
20,CN(C)c1cc(N/N=C/c2ccccc2C(F)(F)F)nc(N(C)C)n1,72.9% (active)
21,CN(C)c1ccc(/C=N/Nc2cc(N3CCOCC3)nc(N3CCOCC3)n2)cc1,39.5% (inactive)
22,Cc1c(CC(=O)N2CCN(C(=O)C3COc4ccccc4O3)CC2)c(=O)oc2c(C)c(O)ccc12 (stereo not drawn),17.7% (inactive)
23,COc1cccc(NC(=S)Nc2cccc3ccccc23)c1,30.7% (inactive)
24,Cn1c(=O)n(C)c2cc(S(=O)(=O)NCCO)ccc21,13.1% (inactive)
25,COc1ccc(Cc2n[nH]c(=S)n2NC(=O)Nc2ccc(Cl)c(Cl)c2)cc1,24.4% (inactive)

row,SMILES,inhibition
1,COc1cc(=O)n(C)c2c(OCC3OC(C)(C)OC3(C)C)cccc12 (stereo not drawn),11.2% (inactive)
2,COc1ccc(C2C(C(C)=O)=C(O)C(=O)N2C)c(OC)c1 (stereo not drawn),-14.2% (inactive)
3,Cc1cccc2nc(-c3ccco3)c(Nc3ccc4c(c3)OCO4)n12,19.8% (inactive)
4,Cc1ccc(S(=O)(=O)c2c(N)n(/N=C/c3ccco3)c3nc4ccccc4nc23)cc1C,26.1% (inactive)
5,O=c1c2ccccc2nc(/C=C/c2cccnc2)n1Cc1ccccc1,98.2% (active)
6,COc1ccc2c(C)c(C(=O)NCC(C)O)oc2c1OC (stereo not drawn),6.4% (inactive)
7,O=C(O)/C=C/C(=O)Nc1ccc(O)cc1,15.1% (inactive)
8,O=C(CNc1cccc2ccccc12)N/N=C/c1ccc([N+](=O)[O-])cc1,-19.8% (inactive)
9,COc1ccc2c(c1)Cc1sc(NC(=O)c3cccs3)nc1-2,51.9% (active)
10,NC(=O)C1CCN(C2=C(NS(=O)(=O)c3ccc(Cl)cc3)C(=O)c3ccccc3C2=O)CC1,87.2% (active)
11,O=C(O)CSc1cc(C(=O)c2cc(F)ccc2O)cn2c(=O)c3c(-c4ccccc4)csc3nc12,95.3% (active)
12,Cc1[nH][nH]c(=O)c1C(c1c(C)[nH][nH]c1=O)c1cn(Cc2ccc(F)cc2)c2ccccc12,50.9% (active)
13,CCCCOc1ccc(CSc2ncn[nH]2)cc1,3.3% (inactive)
14,O=c1nc2s/c(=C\c3ccco3)c(=O)n2nc1Cc1ccccc1,26.6% (inactive)
15,Cc1ccc(Cn2cccc(NS(C)(=O)=O)c2=O)cc1,26.5% (inactive)
16,COc1ccc(OC)c(-n2c(-c3cc(-c4ccco4)[nH]n3)n[nH]c2=S)c1,48.4% (active)
17,CN(C)c1ccc(C(=O)/C=C/c2ccco2)cc1,10.9% (inactive)
18,S=C(NCc1ccc2c(c1)OCO2)Nc1ccc2nsnc2c1,25.4% (inactive)
19,COCCN(CCOC)S(=O)(=O)c1ccc(C(=O)Nc2nc3c(s2)CCc2ccccc2-3)cc1,30.1% (inactive)
20,[O-]/C(=C(\C(=S)Nc1cccc2ccccc12)[n+]1ccccc1)c1ccc(Cl)s1,53.6% (active)
21,CCC(=O)OCCNc1cc(Sc2nc3ccccc3s2)c2nonc2c1[N+](=O)[O-],46.1% (active)
22,Nc1ccc2nn(-c3ccccc3)nc2c1,68.1% (active)
23,O=[N+]([O-])c1ccc(O)c(C=Nc2cccc3ncccc23)c1,19.8% (inactive)
